Bioassay records (PubChem)
HT1080 IDH1KD tx – qHTS for induction of synthetic lethality in tumor cells producing 2HG: qHTS for the HT-1080-IDH1KD cell line; Potency, µM (doses to about 46.1 µM), for the others: at the highest dose activity, negative = toxicity, hits mostly cytotoxic; HT-1080 IDH1 knockdown viability, ATP luminescence, 48 h; AID 686971, 2013; actives 2% (n = 360,000);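 also: potency is read from the fitted curve at half-maximal effect; 0% = DMSO wells and -100% = cell-free medium wells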
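Cytotoxicity counter-line: IDH1KD HT-1080, 48 h, CellTiter-Glo. Curves classed by r2, magnitude and activity.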
TDP1 cell noCPT – qHTS for Inhibitors of human tyrosyl-DNA phosphodiesterase 1 (TDP1): qHTS in cells in absence of CPT | actives 15% (n = 420,000) | Potency, µM (highest dose often 46.2 µM), for inactives: at the top dose activity change, negative = growth inhibition, actives largely listed as inhibitors | DT40 Tdp1-/- hTDP1 cells, no CPT, ATP luminescence, 48 h; also: potency is read from the fitted curve at half-maximal effect; nearly all actives have a fitted effect of over 55% in size
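Compound effects on proliferation are scored in DT40 Tdp1-/-;hTDP1 cells in the absence of CPT. ATP levels (CellTiter-Glo luminescence) are recorded after a ≥48 hr, 37 °C incubation.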
HT1080-NT tox – qHTS for induction of synthetic lethality in tumor cells producing 2HG: qHTS for the HT-1080-NT fibrosarcoma cell line | actives 1.6% (n = 360,000) | HT-1080-NT fibrosarcoma viability, CellTiter-Glo ATP luminescence, 48 h | AID 686970, 2013 | Potency, µM (titrated, usually from 46.1 µM), for the others: at the top dose activity, negative = less viability, usual class: cytotoxic;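 also: NT is the 2HG producing partner of a matched IDH1 knockdown line; potency is read from the fitted curve at half-maximal effect; 0% = DMSO-treated cells and -100% = media-only wells without cells; nearly all actives have a fitted effect of over 55% in size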
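HT-1080-NT; 750 cells/well; 5% FBS RPMI; 48 h compound, 37 degrees C; CellTiter-Glo luminescence; curve fitting and curve-class assignment.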
DT40 TDP1 CPT – qHTS for Inhibitors of human tyrosyl-DNA phosphodiesterase 1 (TDP1): qHTS in cells in presence of CPT | chicken DT40 Tdp1-/-;hTDP1 cells + 20 nM CPT, ATP luminescence, 48 h | Potency, µM (titrated, usually from 46.2 µM), without a hit: at the top dose activity change, negative = growth inhibition, most hits filed as inhibitors | actives 12% (n = 420,000) | AID 686979, 2013; also: potency is read from the fitted curve at half-maximal effect; nearly all actives have a fitted effect of over 55% in size
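Chicken DT40 Tdp1-/- cells stably complemented with human TDP1 were seeded at 400 cells/well in medium containing 20 nM camptothecin, exposed to pin-transferred compounds, and grown at 37 °C for at least 48 hr. Viability was read as ATP luminescence.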
IL-1B inflam inh – qHTS for Inhibitors of Inflammasome Signaling: IL-1-beta AlphaLISA Primary Screen; THP-1 LPS/ATP IL-1B secretion, AlphaLISA, 16 h; active compounds read low; activity change, % at 57.5 µM; actives 4.7% (n = 360,000); AID 743279, 2014; in the data active = activity change below about -50%; inconclusive = mostly about -30% to -49%
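Secreted IL-1B measured by AlphaLISA bead assay after 16 h compound exposure of THP-1 cells; compounds (final up to 57.5 uM) added 1 h before LPS (250 ng/mL) and ATP (1.25 mM) stimulation; lower signal means less secretion.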
ALOX12 inh – Primary qHTS assay for inhibitors of human arachidonate 12S-lipoxygenase (ALOX12): Round 2 | actives 1.1% (n = 580,000) | purified 12hLO, xylenol orange hydroperoxide absorbance | Potency, µM (top dose mostly 108 µM), for the others: top-dose activity change, negative = inhibition, most hits filed as inhibitors | Polyunsaturated fatty acid lipoxygenase ALOX12 (Homo sapiens), P18054; also: potency is read from the fitted curve at half-maximal effect
Target sequence (P18054 whole entry, looked up): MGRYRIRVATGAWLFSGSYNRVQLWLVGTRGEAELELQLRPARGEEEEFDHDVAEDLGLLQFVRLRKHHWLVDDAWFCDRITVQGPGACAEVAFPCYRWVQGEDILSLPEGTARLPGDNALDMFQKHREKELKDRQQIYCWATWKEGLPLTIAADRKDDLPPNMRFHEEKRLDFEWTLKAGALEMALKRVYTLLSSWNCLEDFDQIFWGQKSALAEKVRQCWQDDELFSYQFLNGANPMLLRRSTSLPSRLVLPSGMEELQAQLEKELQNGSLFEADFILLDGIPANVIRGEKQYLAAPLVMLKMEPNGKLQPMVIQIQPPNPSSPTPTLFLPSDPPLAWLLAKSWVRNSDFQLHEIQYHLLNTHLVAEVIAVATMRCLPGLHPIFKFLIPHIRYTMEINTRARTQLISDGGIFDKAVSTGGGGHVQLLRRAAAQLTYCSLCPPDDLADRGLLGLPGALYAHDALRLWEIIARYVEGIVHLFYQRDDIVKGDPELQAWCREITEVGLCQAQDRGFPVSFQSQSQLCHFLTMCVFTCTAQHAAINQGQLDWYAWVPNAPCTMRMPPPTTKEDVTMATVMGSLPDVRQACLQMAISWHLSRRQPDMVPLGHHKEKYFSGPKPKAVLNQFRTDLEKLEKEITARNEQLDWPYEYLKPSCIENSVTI
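Purified human 12hLO (150 nM final) in 25 mM Hepes, 0.01% Triton X-100, pH 7.0 was preincubated 15 min at room temperature with compound. Then 40 uM arachidonic acid was added, 30 min. Hydroperoxide was read by Fe-XO absorbance ratio 573/405 nm.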
* = called active by the depositor; ? = inconclusive; · = no result given; [ ] = remark or other dose. This is one part of a sample in which hits are shown more often than they occur. Unless noted, calls follow the shape of the dose curve; as a rule, active = well fitted curve in the direction sought with a large enough effect; inconclusive = small, poorly fitted or top-dose-only effect, or another doubt; inactive = no such curve, though single readings can be large; an effect the other way counts as inactive or inconclusive. Unless noted, % is scaled to controls: 0 for no effect and ±100 for the full control effect.

SMILES	HT1080 IDH1KD tx	TDP1 cell noCPT	HT1080-NT tox	DT40 TDP1 CPT	IL-1B inflam inh	ALOX12 inh
O=C(O)CN1C(=O)/C(=C\c2cccc(OCc3ccc(F)cc3)c2)SC1=S	-19%	21%	-1%	0%	13	50µM*
COc1ccc(C2=CC(=O)N(CCC(N)=O)C2)cc1	·	·	·	·	·	-1%
COC(=O)COc1ccc2c(=O)c(-c3csc(C)n3)coc2c1	·	·	·	·	·	38%
COc1ccc(/C=C/c2cc(C(=O)O)c3ccccc3n2)cc1	?	15µM*	-18%	10µM*	17	?
C[n+]1cc(C(=O)N2CCCCC2)ccc1/C=C/c1c[nH]c2ccccc12	-3%	-9%	-5%	0%	11	20µM*
COc1ccc2oc(-c3ccco3)cc(=O)c2c1	-1%	?	-2%	?	-62*	-15%
C[C@@H]1CN(Cc2ccc3c(c2)CN(Cc2nc(-c4ccccc4)cs2)CCO3)C[C@H](C)O1	·	23µM*	·	-7%[9.04 µM]	·	-2%
O=C(CN1CC2CC(C1)[C@H]1CCCC(=O)N1C2)NCc1ccc(F)cc1F (some centres undefined)	·	·	·	·	·	31%
COc1nc2c(cc1CNC(=O)C(C)(C)OC)C(=O)N(CCc1ccccn1)C2	·	·	·	·	·	38%
Cc1cc(/C=C(\C#N)C(N)=O)c(C)n1-c1ccc(N2CCOCC2)c([N+](=O)[O-])c1	-8%	23µM*	3%	23µM*	0	-28%
O=c1cc(O)c2c(=O)n(Cc3ccccc3)c3ccccc3c2o1	-24%	23µM*	-15%	?	26	-27%
CC(C)Cn1c(=O)c2c(nc3n2CCCN3CCc2ccccc2)n(C)c1=O	-22%	15µM*	-3%	16µM*	?	-2%
C/C(=N\NC(=O)C1CC1)c1ccc2ccccc2c1	·	·	·	·	·	-6%
COc1ccc(C(=O)NC(=S)Nc2ccccc2N2CCOCC2)cc1Br	5%	18µM*	5%	?	-22	16µM*
COc1ccccc1-c1noc2nc(Nc3cccc(Cl)c3)ccc12	·	·	·	·	·	28µM*
Cc1cc(C)nc(SCc2ccc(C(=O)N/N=C/c3ccc(C(=O)O)cc3)cc2)n1	4%	-20%	2%	-5%	-10	10%
CCC1CCc2sc(C(=O)NCC(c3ccccc3OC)N3CCCC3)cc2C1 (centres undefined)	?	21µM*	?	16µM*	-22	145%
C=CCNc1nc2c(c(=O)n(C)c(=O)n2C)n1CCCCCC	-10%	1.6µM*	-1%	3.3µM*	26	-7%
CC(C)(C)C(=O)c1cn(CC(=O)NCc2ccc3c(c2)OCO3)c2ccccc12	-17%	23µM*	-13%	?	-21	-7%
CC(C)N1CCC(NC(=O)c2ccc3ccccc3c2)CC1	·	·	·	·	·	-28%
O=C(NCc1ccco1)c1cc(-c2ccc3c(c2)OCO3)on1	?	-20%	2.2µM*	-7%	0	11%
O=C(Nc1c(Cl)cccc1Cl)C1CC1(c1ccccc1)c1ccccc1 (centres undefined)	·	·	·	·	·	-5%
COc1cccc(CCNC(=O)c2c(O)nc3cc(C)ccn3c2=O)c1	·	14%	·	4%	·	-6%
COc1ccccc1NS(=O)(=O)c1cc(NC(=O)c2cccs2)ccc1N1CCCCC1	1%	15µM*	15%	16µM*	7	-5%
Cc1ccc(NC(=O)C[n+]2cc(-c3ccccc3)n3c2CCC3)c(C)c1	-16%	?	-16%	-21%	-16	?
SMILES	HT1080 IDH1KD tx	TDP1 cell noCPT	HT1080-NT tox	DT40 TDP1 CPT	IL-1B inflam inh	ALOX12 inh
CNC(=O)N1CCCC(n2c(C)cnc2-c2ccncc2)C1 (centres undefined)	·	·	·	·	·	-6%
COc1ccccc1NS(=O)(=O)c1cccc(NC(=O)c2ccc3ccccc3n2)c1	2%	16µM*	0%	21µM*	14	-19%
C(=C\c1ccncc1)/c1ccccc1	19%	10%	24%	-3%	0	0%
Fc1ccc(Oc2nc(-c3ccccc3)nnc2C(F)(F)F)cc1	18%	-25%	7%	?	4	-7%
Clc1ccc(NCc2cccnc2)c(Cl)c1	-1%	?	-1%	-23%	-59*	12%
Cc1cccc(NC(=O)CN(CC2CCCO2)C(=O)c2oc3ccccc3c2C)c1C (centres undefined)	-7%	?	1%	29µM*	12	-23%
Cc1cc(C)c(NS(=O)(=O)c2ccc(-c3cnc(C4CC4)o3)cc2)c(C)c1	·	0.018µM*	·	0.58µM*	·	-23%
CCCCC(=O)NC1(C(F)(F)F)C(=O)N(Cc2ccccc2)C(C)=C1C(=O)c1ccccc1 (centres undefined)	·	·	·	·	·	15%
CCc1cnc(Nc2nc(C(N)c3ccccc3Cl)cs2)nc1 (centres undefined)	-1%	?	-22%	?	-13	5%
CC(C)CCNC(=O)c1cc2cc(S(=O)(=O)N3CCCCC3)ccc2n1C	·	?	·	?	·	-17%
CC(=O)c1ccc(N2CCN(C(=O)COc3ccc(F)cc3)CC2)c(F)c1	-6%	16µM*	-5%	?	-16	-4%
CCCc1cc(=O)[nH]c(SCc2nc(-c3cccc(OC)c3)no2)n1	·	·	·	·	·	-34%
O=C(NC(Cc1ccccc1)c1nc2ccccc2[nH]1)c1ccc(Cl)c([N+](=O)[O-])c1 (centres undefined)	?	23µM*	21µM*	10µM*	-165*	-14%
Cc1ccc2nc(SCCC(=O)N3CC[C@@](C)(O)[C@@H](O)C3)cc(C)c2c1	·	·	·	·	·	28%
Cc1nc(N2CCN(c3ccccn3)CC2)c2c(C)c(C(=O)Nc3ccc(Cl)cc3)sc2n1	0%	?	14%	?	-58*	6%
COc1cc2c(Nc3ccc(Cl)c(Cl)c3F)ncnc2cc1OCC1C[C@@H]2CN(C)C[C@H]2C1	·	·	·	·	·	-21%[57.4 µM]
Cc1cc(Cl)c(S(=O)(=O)NC2CCCC2)cc1OCC(=O)NC1CCCCC1	20µM*	23µM*	-1%	26µM*	-23	0%
COc1ccccc1-c1cnc(C(O)c2cc(C)ccc2C)[nH]1 (centres undefined)	-2%	?	-1%	26µM*	21	5%
